Reference: PubChem BioAssay (NCI)
Compounds without any hit were thinned out: in the full panel of roughly 83,000, 20% have a hit.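 The endpoint reported here, percent growth, reads 100 for growth as untreated, 0 for no net growth and -100 for all cells dead.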 The source made the active and inactive calls. Rule for the calls: active = growth percent below 10; inactive = the rest.

Key:
Experiment in all cases: NCI-60 one-dose screen, 48 h (100 = growth as untreated, 0 = no growth, -100 = all killed)
Conditions in all cases: 10 µM unless noted
SR leukemia = tested on: SR leukemia
RPMI-8226 leukemia = tested on: RPMI-8226 leukemia
OVCAR-8 ovarian = tested on: OVCAR-8 ovarian
OVCAR-5 ovarian = tested on: OVCAR-5 ovarian
OVCAR-4 ovarian = tested on: OVCAR-4 ovarian
SK-OV-3 ovarian = tested on: SK-OV-3 ovarian
OVCAR-3 ovarian = tested on: OVCAR-3 ovarian
HS 578T breast = tested on: HS 578T breast
NCI/ADR-RES ovarian = tested on: NCI/ADR-RES ovarian
T-47D breast = tested on: T-47D breast
BT-549 breast = tested on: BT-549 breast
MDA-MB-435 melanoma = tested on: MDA-MB-435 melanoma
SW-620 colon = tested on: SW-620 colon
MCF7 breast = tested on: MCF7 breast
HCT-116 colon = tested on: HCT-116 colon
HCC-2998 colon = tested on: HCC-2998 colon
KM12 colon = tested on: KM12 colon
IGROV1 ovarian = tested on: IGROV1 ovarian

Measured: growth

CCNc1ncnc2c1cnn2C1CCCO1 (stereo not drawn)
inactive: SR leukemia 94.3% | RPMI-8226 leukemia 98.5% | OVCAR-8 ovarian 115% | OVCAR-5 ovarian 102% | OVCAR-4 ovarian 108% | SK-OV-3 ovarian 104% | OVCAR-3 ovarian 111% | HS 578T breast 113% | NCI/ADR-RES ovarian 100% | T-47D breast 104% | BT-549 breast 105% | MDA-MB-435 melanoma 103% | SW-620 colon 100% | MCF7 breast 102% | HCT-116 colon 100% | HCC-2998 colon 109% | KM12 colon 99.1%

CCCCn1c(-c2ccc(C(=O)O/N=C(\N)c3ccc4c(c3)OCO4)cc2)nc(-c2ccccc2)c1-c1ccccc1
inactive: RPMI-8226 leukemia 29.6% | OVCAR-8 ovarian 44.5% | OVCAR-5 ovarian 54.1% | OVCAR-4 ovarian 40.1% | OVCAR-3 ovarian 38.5% | HS 578T breast 41.1% | NCI/ADR-RES ovarian 18.6% | BT-549 breast 54.5% | MDA-MB-435 melanoma 46.1% | SW-620 colon 60.3% | MCF7 breast 48.1% | HCC-2998 colon 61.5% | KM12 colon 36.8%
active: SR leukemia -29.2% | IGROV1 ovarian -68.5% | T-47D breast 0.0231% | HCT-116 colon 4.35%

CS(=O)(=O)c1ccc(-n2nc(-c3ccc(Br)cc3)c3ccccc3c2=O)cc1
inactive: SR leukemia 110% | RPMI-8226 leukemia 99.8% | OVCAR-8 ovarian 100% | OVCAR-5 ovarian 108% | OVCAR-4 ovarian 97.8% | IGROV1 ovarian 109% | OVCAR-3 ovarian 102% | HS 578T breast 100% | T-47D breast 86.5% | BT-549 breast 91.1% | MDA-MB-435 melanoma 103% | SW-620 colon 104% | MCF7 breast 85.9% | HCT-116 colon 96.7% | HCC-2998 colon 98% | KM12 colon 102%

CSc1nc2c(c(=O)[nH]1)C1(C(=O)Nc3ccccc31)c1c(nc(SC)[nH]c1=O)N2
inactive: SR leukemia 98.8% | RPMI-8226 leukemia 108% | OVCAR-8 ovarian 110% | OVCAR-5 ovarian 93.9% | OVCAR-4 ovarian 109% | IGROV1 ovarian 102% | OVCAR-3 ovarian 105% | HS 578T breast 106% | NCI/ADR-RES ovarian 108% | T-47D breast 111% | BT-549 breast 107% | MDA-MB-435 melanoma 104% | SW-620 colon 99.1% | MCF7 breast 102% | HCT-116 colon 106% | HCC-2998 colon 104% | KM12 colon 103%

O=C1c2cc3c(cc2-c2c1c1ccc(Cl)cc1c(=O)n2CCCN1CCOCC1)OCO3
active: SR leukemia 4.71%
inactive: RPMI-8226 leukemia 60.8% | OVCAR-8 ovarian 70.9% | OVCAR-5 ovarian 109% | OVCAR-4 ovarian 91.9% | IGROV1 ovarian 82.6% | OVCAR-3 ovarian 86.5% | HS 578T breast 108% | NCI/ADR-RES ovarian 45.9% | T-47D breast 28.6% | BT-549 breast 59.6% | MDA-MB-435 melanoma 85.4% | SW-620 colon 57.2% | MCF7 breast 18.5% | HCT-116 colon 56.3% | HCC-2998 colon 74.4% | KM12 colon 75.2%

O=C(Cn1cccc(Nc2ccccc2)c1=O)Nc1ccccc1
inactive: SR leukemia 104% | RPMI-8226 leukemia 100% | OVCAR-8 ovarian 102% | OVCAR-5 ovarian 90.1% | OVCAR-4 ovarian 102% | IGROV1 ovarian 119% | OVCAR-3 ovarian 115% | HS 578T breast 102% | T-47D breast 93.9% | BT-549 breast 106% | MDA-MB-435 melanoma 97.3% | SW-620 colon 102% | MCF7 breast 96.1% | HCT-116 colon 98.6% | HCC-2998 colon 109% | KM12 colon 110%

CC(=O)O[C@H]1[C@@H]2OC(=O)C(CSc3ccccc3)[C@@H]2C[C@H]2O[C@]2(C)CC/C=C(\C)CCC[C@@H]1C (stereo partly drawn)
active: OVCAR-3 ovarian -9.73% | SW-620 colon -20.7% | HCT-116 colon -36.7%
inactive: SR leukemia 58.2% | RPMI-8226 leukemia 51.6% | OVCAR-8 ovarian 28.7% | OVCAR-5 ovarian 83.6% | OVCAR-4 ovarian 34.3% | SK-OV-3 ovarian 103% | HS 578T breast 69.6% | NCI/ADR-RES ovarian 29.6% | T-47D breast 38.3% | MDA-MB-435 melanoma 25.8% | MCF7 breast 10.6% | HCC-2998 colon 80.7% | KM12 colon 51.5%

CC(=O)c1nc2ccccc2n1CC(=O)c1cccc(Cl)c1
inactive: OVCAR-8 ovarian 10.1% | OVCAR-5 ovarian 47.5% | OVCAR-4 ovarian 22.9% | SK-OV-3 ovarian 17.5% | NCI/ADR-RES ovarian 13.9% | BT-549 breast 34.9% | SW-620 colon 23% | HCC-2998 colon 29.9%
active: SR leukemia -12.6% | RPMI-8226 leukemia -11.8% | OVCAR-3 ovarian -31.3% | T-47D breast -11.3% | MDA-MB-435 melanoma -27.4% | MCF7 breast 1.85% | HCT-116 colon 5.82% | KM12 colon 8.72%

CC(C)(C)c1cc(C(C)(C)C)cc(S(=O)(=O)Nc2cc3ccccc3cc2C(=O)NCCN)c1
inactive: OVCAR-5 ovarian 94.8% | OVCAR-4 ovarian 70.6% | IGROV1 ovarian 62.3% | OVCAR-3 ovarian 70.5% | HS 578T breast 73.2% | NCI/ADR-RES ovarian 82% | BT-549 breast 101% | HCT-116 colon 11.9%
active: SR leukemia -32.1% | RPMI-8226 leukemia -5.61% | OVCAR-8 ovarian 5.01% | T-47D breast 5.06% | MDA-MB-435 melanoma 0.859% | SW-620 colon -78% | MCF7 breast -10.6% | HCC-2998 colon -38.6% | KM12 colon -33.4%

O=[N+]([O-])c1ccccc1/C=N\NC(=S)N/N=C/c1ccccc1[N+](=O)[O-]
active: OVCAR-3 ovarian -27% | MDA-MB-435 melanoma -1.94%
inactive: SR leukemia 19% | RPMI-8226 leukemia 87.3% | OVCAR-8 ovarian 102% | OVCAR-5 ovarian 86.4% | OVCAR-4 ovarian 98.9% | IGROV1 ovarian 15% | HS 578T breast 62.9% | NCI/ADR-RES ovarian 14.4% | T-47D breast 61% | BT-549 breast 47.4% | SW-620 colon 23.9% | MCF7 breast 58.9% | HCT-116 colon 18.9% | HCC-2998 colon 73.5% | KM12 colon 17%

CN(CCCCCl)P(=O)(OCc1ccc([N+](=O)[O-])o1)C(F)(F)c1ccc(CC(=O)NC[C@@H](O)/C=C\[C@@H](O)[C@H](CO)Cc2ccccc2)cc1 (stereo partly drawn)
inactive: SR leukemia 47.7% | RPMI-8226 leukemia 77.1% | OVCAR-8 ovarian 95.1% | OVCAR-5 ovarian 111% | OVCAR-4 ovarian 95.2% | IGROV1 ovarian 99.4% | OVCAR-3 ovarian 107% | HS 578T breast 103% | NCI/ADR-RES ovarian 101% | T-47D breast 75.5% | BT-549 breast 90.7% | MDA-MB-435 melanoma 65.4% | SW-620 colon 87.7% | MCF7 breast 59.9% | HCT-116 colon 93.3% | HCC-2998 colon 105% | KM12 colon 85.5%

O=C1C=C(O)C(=O)C(CC2=C(O)C(=O)C=C(O)C2=O)=C1O
inactive: SR leukemia 103% | RPMI-8226 leukemia 107% | OVCAR-8 ovarian 105% | OVCAR-5 ovarian 91% | OVCAR-4 ovarian 101% | IGROV1 ovarian 109% | OVCAR-3 ovarian 108% | HS 578T breast 99.4% | NCI/ADR-RES ovarian 99.6% | T-47D breast 104% | MDA-MB-435 melanoma 100% | SW-620 colon 97.8% | MCF7 breast 105% | HCT-116 colon 106% | HCC-2998 colon 97.2% | KM12 colon 104%

C=C1c2nc3ccccc3n2C=C(c2cccc(Cl)c2)N1Cc1ccc(OC)cc1
active: SR leukemia -17.4% | RPMI-8226 leukemia -15.6% | OVCAR-8 ovarian 9.77% | SK-OV-3 ovarian 5.13% | OVCAR-3 ovarian -28.1% | T-47D breast -22.5% | BT-549 breast -1.26% | MDA-MB-435 melanoma -32.3% | MCF7 breast 4.64%
inactive: OVCAR-5 ovarian 35.3% | OVCAR-4 ovarian 32.4% | HS 578T breast 15.5% | NCI/ADR-RES ovarian 10.2% | SW-620 colon 20.6% | HCT-116 colon 12.8% | HCC-2998 colon 25.7% | KM12 colon 13%

CC(=O)Nc1ccc(S(=O)(=O)Nc2cccc(-c3nc(-c4ccc(NC(=O)c5cccnc5)cc4Cl)no3)c2)cc1
active: MDA-MB-435 melanoma 6.69%
inactive: SR leukemia 19% | RPMI-8226 leukemia 43.8% | OVCAR-8 ovarian 38.8% | OVCAR-5 ovarian 84.7% | OVCAR-4 ovarian 53% | IGROV1 ovarian 54.7% | OVCAR-3 ovarian 20.7% | HS 578T breast 24.5% | NCI/ADR-RES ovarian 94.7% | T-47D breast 14% | BT-549 breast 33.3% | SW-620 colon 29.5% | MCF7 breast 17.1% | HCT-116 colon 30.4% | HCC-2998 colon 69.1% | KM12 colon 28.7%

COc1ccc(C(=O)COc2cccc(/C=C3\CSc4ccccc4C3=O)c2)cc1
active: SR leukemia -65.1% | RPMI-8226 leukemia -62.4% | OVCAR-8 ovarian 6.51% | HS 578T breast -11.1% | BT-549 breast -74.8% | MDA-MB-435 melanoma -21.1% | SW-620 colon -96.9% | MCF7 breast -79.8% | HCT-116 colon -87.5% | KM12 colon -77.3%
inactive: OVCAR-5 ovarian 32.4% | OVCAR-4 ovarian 84.4% | SK-OV-3 ovarian 108% | OVCAR-3 ovarian 64.4% | NCI/ADR-RES ovarian 15.1% | T-47D breast 69.7%

C=CCSSC1N=CNc2nc[nH]c21 (stereo not drawn)
active: RPMI-8226 leukemia -15.1% | MCF7 breast 4.28%
inactive: SR leukemia 13% | OVCAR-8 ovarian 22.6% | OVCAR-5 ovarian 42.7% | OVCAR-4 ovarian 34.4% | IGROV1 ovarian 64.5% | OVCAR-3 ovarian 32.3% | HS 578T breast 54.5% | NCI/ADR-RES ovarian 26.5% | T-47D breast 22.8% | BT-549 breast 47% | MDA-MB-435 melanoma 25.5% | SW-620 colon 35.8% | HCT-116 colon 14.5% | HCC-2998 colon 44.2% | KM12 colon 52.5%

Cn1cc(-c2nonc2-c2cn(C)c3ccc(F)cc23)c2cc(F)ccc21
active: MDA-MB-435 melanoma -4.48%
inactive: SR leukemia 31.8% | RPMI-8226 leukemia 81.4% | OVCAR-8 ovarian 81.7% | OVCAR-5 ovarian 92% | OVCAR-4 ovarian 79% | IGROV1 ovarian 52.5% | OVCAR-3 ovarian 23.4% | HS 578T breast 52.2% | NCI/ADR-RES ovarian 30.9% | T-47D breast 64.7% | BT-549 breast 68.6% | SW-620 colon 22.2% | MCF7 breast 27.9% | HCT-116 colon 28.2% | HCC-2998 colon 73% | KM12 colon 33%

CC(C)(C)CC(C)(C)c1ccc(OCCOCC[N+](C)(C)Cc2ccccc2)cc1
active: SR leukemia -50.8% | RPMI-8226 leukemia -60.3% | OVCAR-8 ovarian -65.7% | OVCAR-4 ovarian -16% | IGROV1 ovarian -45.9% | OVCAR-3 ovarian -35% | T-47D breast -7.78% | MDA-MB-435 melanoma -81.1% | SW-620 colon -39.2% | MCF7 breast -80.4% | HCT-116 colon -27.9% | HCC-2998 colon -32.5% | KM12 colon -91.3%
inactive: OVCAR-5 ovarian 29.6% | NCI/ADR-RES ovarian 112%
